Screens: PubChem BioAssay, Johns Hopkins Ion Channel Center
This is a sample that favours compounds with a hit; in the whole collection about 1.6% have one here.
KCNQ2 inh – rat KCNQ2 potassium channel inhibitors, primary screen, cell-based, CHO-K1, FluxOR thallium flux, B-score; 20 min; stronger effect = lower value; B-score at 10 µM; hit rate 1.1% among 310,000; AID 2156, 2009;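 active means fluorescence ratio B-score at most minus 3 library SDs, with starting brightness B-score within 2 library SDs, cut at about -5.5 in these data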
KCNQ2 pot – potentiators of rat KCNQ2 potassium channel | Potassium voltage-gated channel subfamily KQT member 2 (Rattus norvegicus), O88943 | CHO-K1 KCNQ2, FluxOR thallium flux fluorescence; stronger effect = higher value | B-score at 10 µM | hit rate 0.54% among 310,000;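 active means fluorescence ratio B-score at least 3 SD of library B-scores, with initial fluorescence B-score within 3 of them, cut at about 5.3 in these data; same plate scores as AID 2156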;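 further: B-score of peak minus minimum over baseline fluorescence ratio after K+ and Tl+ stimulus; positive B-score means potentiation of KCNQ2 with more thallium influx and brighter signal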
Kir21 confirm – mouse Kir2.1 channel blockers, retest, confirmation, cell-based, FluxOR thallium flux, duplicate; shares compounds with KCNQ2 pot; Tl flux remaining, % of negative control (stronger effect = lower value), % at 10 µM; Kir2.1-expressing cells, FluxOR thallium flux fluorescence; stronger effect = lower value; AID 2032, 2009; hit rate 41% among 2,300;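 active means Primary-screen hit whose thallium flux fell at least 3 control SD below untreated wells in both duplicates, with normal baseline fluorescence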;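 further: 0% = blank wells without stimulus and 100% = stimulated no-compound controls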
HEK293 ctr – parental HEK293 activity in Kir2.1 inhibitor counter-screen. hit rate 19% among 2,300. AID 2105. shares compounds with KCNQ2 pot. parental HEK293 cells, FluxOR thallium flux fluorescence; 0% = unstimulated blank wells. FluxOR signal as % of negative control (100 = no effect), % at 10 µM;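 active means dye signal at least 3 control SD above or below untreated wells in both duplicates, raw fluorescence within 3, either direction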;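 further: percent is based on the flux ratio of peak minus minimum fluorescence over baseline F0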
CHO-K1 ctr – nonspecific thallium flux increase in parental CHO-K1, confirmation, counter-screen for KCNQ2 potentiator project, cell-based, FluxOR thallium flux, duplicate; shares compounds with KCNQ2 pot; activity increase over 3SD of controls, % at 10 µM; parental CHO-K1 cells, FluxOR thallium flux fluorescence; zero = vehicle mean+3SD, 100% = vehicle-minus-blank window; hit rate 43% among 1,200;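 active means signal rise of at least 3 SD above the untreated control mean, in both duplicate wells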;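 further: counter screen of KCNQ2 potentiator hits so any rise reflects channel-independent effects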
KCNQ1 sel pot – human KCNQ1 channel potentiation off-target, confirmation, selectivity assay for KCNQ2 potentiator project, cell-based, CHO, FluxOR thallium flux; CHO KCNQ1 stable, FluxOR thallium flux fluorescence; beyond 3SD, as % of vehicle-control signal; hit rate 28% among 1,200; AID 2283, 2010; shares compounds with KCNQ2 pot; activation over 3SD threshold, % at 10 µM;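 active means fluorescence ratio rise of at least 3 SD of vehicle wells above their mean, in both replicate wells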;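 further: 0% = vehicle mean plus 3 SD and 100% = vehicle minus unstimulated blank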
Target sequence (P51787 whole entry, looked up): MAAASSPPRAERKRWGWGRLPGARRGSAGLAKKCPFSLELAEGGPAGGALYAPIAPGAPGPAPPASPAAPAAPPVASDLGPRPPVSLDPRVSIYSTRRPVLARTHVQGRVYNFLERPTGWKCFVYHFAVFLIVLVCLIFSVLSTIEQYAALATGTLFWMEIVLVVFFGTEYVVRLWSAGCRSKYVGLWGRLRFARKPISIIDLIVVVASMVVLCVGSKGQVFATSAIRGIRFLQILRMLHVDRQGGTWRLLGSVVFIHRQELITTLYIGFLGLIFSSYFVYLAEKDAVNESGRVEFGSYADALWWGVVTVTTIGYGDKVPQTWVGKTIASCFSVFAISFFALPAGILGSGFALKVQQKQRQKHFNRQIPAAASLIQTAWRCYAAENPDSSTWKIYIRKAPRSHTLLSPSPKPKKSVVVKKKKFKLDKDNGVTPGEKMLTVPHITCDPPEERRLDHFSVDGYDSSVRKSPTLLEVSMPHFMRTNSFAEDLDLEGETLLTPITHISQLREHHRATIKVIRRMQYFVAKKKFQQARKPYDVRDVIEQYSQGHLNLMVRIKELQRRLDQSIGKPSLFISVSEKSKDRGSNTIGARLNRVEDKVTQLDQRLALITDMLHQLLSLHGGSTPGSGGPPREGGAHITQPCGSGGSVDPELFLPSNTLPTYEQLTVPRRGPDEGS
KCNQ2 pot conf – rat KCNQ2 channel potentiators, confirmation, cell-based, CHO, FluxOR thallium flux, duplicate; AID 2287, 2010; hit rate 68% among 1,200; CHO-KCNQ2 cells, FluxOR thallium flux fluorescence; shares compounds with KCNQ2 pot; potentiation, less the hit threshold, % at 10 µM;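 active means fluorescence ratio rising 3 SD or more over the vehicle control mean in both replicates, plus primary screen hit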;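 further: peak minus minimum thallium fluorescence divided by baseline after K/Tl stimulus; 0% = vehicle mean plus 3 SD and 100% = vehicle minus unstimulated blank difference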
Kir2-1 sel – mouse Kir2.1 channel activation off-target, confirmation, selectivity assay for KCNQ2 potentiator project, cell-based, HEK293, FluxOR thallium flux; activity over 3SD threshold, % at 10 µM; AID 2345, 2010; shares compounds with KCNQ2 pot; HEK293 Kir2.1, FluxOR thallium flux fluorescence; hit rate 2% among 1,200;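 active means fluorescence ratio rise of at least 3 SD above the vehicle-control mean, seen in both replicates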;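 further: 0% = vehicle mean plus 3 SD and 100% = vehicle minus no-stimulus blank window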
KCNQ2 W236L MoA – potentiators of retigabine-insensitive KCNQ2 W236L, mechanism study for KCNQ2 potentiator project, cell-based, rat KCNQ2 W236L, CHO, automated patch clamp; hit rate 10% among 940; shares compounds with KCNQ2 pot; current increase over 3SD of negative controls (%), stronger effect = higher value, % at 25 µM; AID 2558, 2010; automated patch clamp current;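 active means current increase at least 3 SD of the untreated controls above them in both duplicate recordings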
Active calls of the source: *; i = inactive; x = not tested or not shown.

SMILES	KCNQ2 inh	KCNQ2 pot	Kir21 confirm	HEK293 ctr	others
Cn1nc(C(=O)NC2CCCCC2)c2c1-c1ccccc1S(=O)(=O)C2	i	0.37	x	x
Cn1c(-c2ccc(F)cc2)cnc1NCc1ccc(F)cc1	i	x	38%*	i
CC(C)n1cc(C(=O)NC2CC(C)(C)Cc3c2cnn3-c2ccccc2)cn1 (stereo not given)	i	x	x	x
CC(C)OC(=O)c1cc2c(ccn2C)n1CC(=O)N1CCC(Cc2ccccc2)CC1	i	9.9*	i	i	CHO-K1 ctr=40*;KCNQ1 sel pot=70*;KCNQ2 pot conf=7.1*;Kir2-1 sel=-20;KCNQ2 W236L MoA=i
COc1cccc2c1OCC/C2=N\NC(=O)COc1ccc(C)cc1	i	0.24	x	x
O=C(Nc1ccccc1)Nc1cccc(C(F)(F)F)c1	i	x	x	x
c1ccc(CCNCCCOc2cccc3ccccc23)cc1	i	x	14%*	i
Cc1cccc(C)c1NC(=O)NC1(C(=O)NCC2CCCO2)CCCCC1 (stereo not given)	i	x	x	x
CC(=O)NCCOc1cccc2ccccc12	i	0.73	x	x
Cc1ccc(CNC(=O)CCC2CCCN(C(=O)CCC(F)(F)F)C2)o1 (stereo not given)	i	0.91	x	x
Cc1sc2nc3ccc(NCc4ccco4)nn3c(=O)c2c1C	i	6.7*	i	i	CHO-K1 ctr=46*;KCNQ1 sel pot=-27;KCNQ2 pot conf=-3;Kir2-1 sel=-12
CCCCOC(=O)Nc1ccc(S(=O)(=O)Nc2onc(C)c2C)cc1	i	0.3	x	x
CCC(C(=O)OCC(=O)NC(=O)c1ccccc1OC)c1ccccc1 (stereo not given)	i	x	70%*	i
O=C(CSc1ccc(F)cc1)Nc1ccc2c(c1)C(=O)NC2=O	i	1.6	x	x
CC(NC(=O)c1cc2cc(Br)ccc2oc1=N)c1ccccc1 (stereo not given)	i	x	x	x
CCCCCCCC/C=C\CCCCCCCC(=O)O	i	6.8*	i	i	CHO-K1 ctr=-10;KCNQ1 sel pot=33*;KCNQ2 pot conf=-13;Kir2-1 sel=-31
CC(C)c1ccc(NC(=O)C2CC2c2ccccc2)cc1 (stereo not given)	i	17*	i	i	CHO-K1 ctr=20*;KCNQ1 sel pot=-9;KCNQ2 pot conf=28*;Kir2-1 sel=-24;KCNQ2 W236L MoA=i
O=C(Cn1ccc(C(F)(F)F)n1)N=Nc1c(O)[nH]c2ccccc12	i	x	x	x
COc1ccccc1N1CCN(Cc2cnc3ccc(Cl)cn23)CC1	i	x	x	x
O=C1CSC(c2ccccc2F)N1CCN1CCCCC1 (stereo not given)	i	0.16	x	x
Cc1cccc(NC(=S)NC(=O)c2ccc(Br)o2)c1C	i	8.4*	i	148%*	CHO-K1 ctr=47*;KCNQ1 sel pot=-1;KCNQ2 pot conf=28*;Kir2-1 sel=-21;KCNQ2 W236L MoA=i
CCc1ccc(OCC(=O)NC2CCCCC2)c(Br)c1	i	23*	i	i	CHO-K1 ctr=138*;KCNQ1 sel pot=-16;KCNQ2 pot conf=72*;Kir2-1 sel=-44;KCNQ2 W236L MoA=i
O=C(Nc1ccnn1C1CCN(Cc2cccc(OCCO)c2)CC1)C1CCOC1 (stereo not given)	i	1.1	x	x
COc1ccccc1N1CCN(C(=O)CSc2ccccc2)CC1	i	x	x	x
CSCCC(NC(=O)c1ccccc1Cl)C(=O)N1CCN(c2ccccn2)CC1 (stereo not given)	i	x	x	x
SMILES	KCNQ2 inh	KCNQ2 pot	Kir21 confirm	HEK293 ctr	others
CCn1c(-c2cc(-c3ccc(C)cc3)nc3ccccc23)n[nH]c1=S	i	x	x	x
Cc1nc2scc(-c3ccccc3)c2c(=O)n1N=C1C=CC(=O)C=C1	i	x	62%*	51%*
O=C(NCc1ccc2c(c1)OCO2)c1cc(-c2ccccc2)nn1CC1CC(c2cccnc2)=NO1 (stereo not given)	i	0.41	x	x
O=C(CSc1c2c(nc3cc(Cl)ccc13)CCCC2)NCc1ccco1	i	x	57%*	i
CN1/C(=C\C=O)C(C)(C)c2ccccc21	i	1.5	x	x
Cc1nc(N2CCN(Cc3ccc4c(c3)OCO4)CC2)nc2c1C(=O)CC(c1ccco1)C2 (stereo not given)	i	x	x	x
CC(C)Cn1c([N+](=O)[O-])nc2c1c(=O)[nH]c(=O)n2C	i	x	x	x
CC1CCCN(C(C(=O)Nc2ccc3c(c2)OCCO3)c2ccccc2)C1 (stereo not given)	i	x	x	x
COc1ccc(NC(=O)CSCC(=O)Nc2cc(Cl)ccc2N2CCCC2)cc1	i	7.1*	i	i	CHO-K1 ctr=-7;KCNQ1 sel pot=66*;KCNQ2 pot conf=6.3*;Kir2-1 sel=-44;KCNQ2 W236L MoA=i
Cn1ccnc1Sc1ccccc1[N+](=O)[O-]	i	x	x	x
Clc1cccc(/C=N/Nc2nnc(Cl)c3ccccc23)c1	i	x	x	x
O=C(NNC1=C(C(=O)C(F)(F)F)CCC1)c1cccc(Cl)c1	i	4.8	x	x
O=C(NCC1CCCO1)c1ccc(Cl)c(S(=O)(=O)N2CCCCC2)c1 (stereo not given)	i	1.7	x	x
Cc1c(S(=O)(=O)N2CCN(c3cccc(C(F)(F)F)c3)CC2)c(=O)n(C)c(=O)n1C	i	9.6*	i	i	CHO-K1 ctr=5.5*;KCNQ1 sel pot=51*;KCNQ2 pot conf=-22;Kir2-1 sel=-39
O=C(NCc1ccccn1)C(=O)Nc1cc2c3c(c1)CC(=O)N3CCC2	i	x	x	x
COc1ccc(Cl)c(N2CCN(CCCNC(=O)Nc3ccc(C)cc3)CC2)c1	i	x	70%*	i
O=C(O)Cn1c(=O)c2c3c(sc2n(Cc2ccc(F)cc2)c1=O)CCCC3	i	x	x	x
COc1ccc(-c2oc3ccccc3c(=O)c2OCC(=O)O)cc1	i	0.85	x	x
O=C(c1ccc(Cl)cc1)N1CCOc2ccccc21	i	x	x	x
CC(NC(=O)C1CCN(S(=O)(=O)c2ccc(Br)s2)CC1)c1ccccc1 (stereo not given)	i	6.8*	i	i	CHO-K1 ctr=5.4*;KCNQ1 sel pot=-19;KCNQ2 pot conf=14*;Kir2-1 sel=-25;KCNQ2 W236L MoA=i
OCC[C@@H]1C[C@@H](O)[C@H](O)[C@@]2(CCCc3ccccc3O2)O1	i	0.83	x	x
CCCCCn1c(=S)[nH]c2ncccc2c1=O	i	3.1	x	x
